From PubChem BioAssay AID623911 (Vanderbilt High Throughput Screening Facility, 2012)
The campaign covered roughly 2,100 compounds. About 770 (37%) were called active.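 The calls were made as follows: active = by-eye trace score of 1 for enhancers or -1 for inhibitors, so actives lie on both sides (some results past the limit were not filed as active); inactive = score 0, or 3 fluorescent, or 4 baseline rise.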 This is one part of the list.

These molecules were tested against G protein-activated inward rectifier potassium channel 2 (Homo sapiens) + G protein-activated inward rectifier potassium channel 1 (Homo sapiens) (UniProt P48051+P48549) (assay: GIRK1/2 thallium flux modulators, retest, confirmation, cell-based, HEK293 rmGlu8/hGIRK1/2, FluoZin-2 (AID 623911)). Details: HEK293 rmGlu8/hGIRK1/2, thallium flux FluoZin-2; actives lie on both sides; glutamate co-added at its EC20 level.
G protein-activated inward rectifier potassium channel 2 (Homo sapiens) + G protein-activated inward rectifier potassium channel 1 (Homo sapiens), sequence (P48051 whole entry, looked up): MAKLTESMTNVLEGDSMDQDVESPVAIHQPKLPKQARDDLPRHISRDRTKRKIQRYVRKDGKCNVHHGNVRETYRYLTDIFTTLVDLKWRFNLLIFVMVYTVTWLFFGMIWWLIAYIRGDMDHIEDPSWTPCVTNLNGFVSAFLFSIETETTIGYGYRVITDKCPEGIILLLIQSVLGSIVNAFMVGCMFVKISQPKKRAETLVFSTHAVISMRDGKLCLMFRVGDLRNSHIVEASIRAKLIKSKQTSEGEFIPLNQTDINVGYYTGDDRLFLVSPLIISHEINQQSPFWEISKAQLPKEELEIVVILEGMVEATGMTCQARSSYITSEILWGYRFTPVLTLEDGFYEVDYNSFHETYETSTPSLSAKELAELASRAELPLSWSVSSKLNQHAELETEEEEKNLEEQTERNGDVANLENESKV
G protein-activated inward rectifier potassium channel 2 (Homo sapiens) + G protein-activated inward rectifier potassium channel 1 (Homo sapiens), sequence (P48549 whole entry, looked up): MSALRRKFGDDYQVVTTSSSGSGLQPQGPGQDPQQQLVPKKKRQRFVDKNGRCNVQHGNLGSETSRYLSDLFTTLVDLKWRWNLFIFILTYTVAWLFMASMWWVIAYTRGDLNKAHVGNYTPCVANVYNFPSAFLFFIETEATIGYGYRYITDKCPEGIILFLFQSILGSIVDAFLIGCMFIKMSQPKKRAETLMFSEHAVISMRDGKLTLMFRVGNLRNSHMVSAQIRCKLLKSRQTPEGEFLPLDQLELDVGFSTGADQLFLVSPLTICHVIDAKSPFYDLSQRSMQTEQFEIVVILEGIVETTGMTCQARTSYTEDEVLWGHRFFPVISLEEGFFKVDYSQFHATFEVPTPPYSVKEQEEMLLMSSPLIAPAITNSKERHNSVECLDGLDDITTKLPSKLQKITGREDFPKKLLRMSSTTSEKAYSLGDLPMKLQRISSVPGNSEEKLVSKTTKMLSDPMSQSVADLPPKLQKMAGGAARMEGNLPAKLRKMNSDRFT

Row | SMILES | manual score
1 | COc1ccc2c(c1)Sc1ccccc1N2CCN(C)C | -1 (active)
2 | CN=C1SC(C(=O)O)CC(=O)N1C (centres undefined) | 0 (inactive)
3 | C=CCNC(=S)Nc1sc2c(c1C(=O)OCC)CC(C(C)C)OC2 (centres undefined) | 1 (active)
4 | O=C(N/N=C/c1ccc([N+](=O)[O-])s1)c1cccc(Br)c1 | 0 (inactive)
5 | COc1cc(NC(=O)Cn2nnc(-c3ccccc3N)n2)cc(OC)c1 | 1 (active)
6 | CCc1ccc2c(c1)C1(NN=C(c3cccc4ccccc34)S1)C(=O)N2 (centres undefined) | 0 (inactive)
7 | Cc1ccc(C)c(N=C2CCCN2Cc2ccccc2)c1C#N | -1 (active)
8 | CC12CCC(C(=O)N3CCCc4ccccc43)(CC1=O)C2(C)C (centres undefined) | 0 (inactive)
9 | CC(C)(C)c1ccc(CN2C3=NCCCN3c3ccccc32)cc1 | -1 (active)
10 | Fc1cccc2sc(Nc3nnc(-c4ccco4)o3)nc12 | 1 (active)
11 | O=C(C[n+]1cc(-c2ccccc2)n2c1CCC2)OCc1ccccc1 | 0 (inactive)
12 | COc1ccc(/C=C/C(=O)c2cc(Br)ccc(=O)c2O)cc1 | 1 (active)
13 | COC(=O)c1ccccc1NC(=S)NC(=O)COc1ccc(C)cc1 | 0 (inactive)
14 | COc1cccc(OCCc2c(C)n[nH]c2C)c1 | 0 (inactive)
15 | Cc1nc2ccc(NS(=O)(=O)c3ccc4c(c3)OCCO4)cc2s1 | 0 (inactive)
16 | CCn1nc(C(=O)OCC(=O)N2CCc3ccccc32)c2ccccc2c1=O | -1 (active)
17 | Cc1ccc(C2CC2c2n[nH]c(=S)n2-c2ccc(Cl)cc2)cc1 (centres undefined) | 0 (inactive)
18 | COc1ccc(N(CC(=O)NC2CCCC2)C(=O)Cn2nnc(-c3ccc(C)cc3)n2)cc1 | 0 (inactive)
19 | CCOC(=O)Cn1c(=N)n(CCOc2cccc(C)c2)c2ccccc21 | -1 (active)
20 | O=c1c2ccccc2c(C=NCc2ccccn2)c(O)n1-c1ccccc1 | 0 (inactive)
21 | COc1ccc(-c2ccnc3nc(Sc4ncc(C(F)(F)F)cc4Cl)nn23)cc1 | 0.5 (inactive)
22 | COCCCNc1c2c3c(cccc3[nH]c1=O)C(=O)c1ccccc1-2 | 3 (inactive)

Row | SMILES | manual score
23 | CC1(C)CC2CC(C)(CN2C(=S)NC(=O)c2ccccc2Cl)C1 (centres undefined) | 1 (active)
24 | O=C(NC1CC1)c1ccc(CSCc2cccc(F)c2)o1 | 0 (inactive)
25 | O=C(NC(=S)NC1CCCCCC1)c1cncc(Br)c1 | 0 (inactive)
26 | O=C(/C=C/c1ccccc1)C1C(=O)c2ccccc2C1=O | 1 (active)
27 | CCOC(=O)Cn1c(=O)oc2cc(S(=O)(=O)Nc3ccc(N(CC)CC)cc3C)ccc21 | 0 (inactive)
28 | CCOc1ccc(OCCSc2nc3ccccc3[nH]2)cc1 | 1 (active)
29 | Fc1ccc(NC(=S)N/N=C/c2ccc(F)c(F)c2)c(F)c1 | 1 (active)
30 | C=CCn1c(=S)[nH]c2ccc(Br)cc2c1=O | 1 (active)
31 | Fc1cccc(/C=N/NC(=S)Nc2ccccc2Cl)c1 | 0.5 (inactive)
32 | CCOc1ccc2nc(NC(=O)C(CC)Sc3nc(C)cc(=O)[nH]3)sc2c1 (centres undefined) | 0 (inactive)
33 | CCCCCc1nnc(NC(=O)Cc2cccs2)s1 | 0 (inactive)
34 | c1ccc(-c2nnc3ccc(N4CCCC4)nn23)cc1 | 0 (inactive)
35 | CCSc1nnc(NC(=O)c2nn(C(C)C)c(=O)c3ccccc23)s1 | 0 (inactive)
36 | Brc1ccc(-c2nnc3c4ccccc4nc(N4CCOCC4)n23)cc1 | 0 (inactive)
37 | CCOC(=O)C1CCN(C(=O)NC23CC4CC(CC(C4)C2)C3)CC1 | 0 (inactive)
38 | Cc1cccc(OCC(O)CN2C(C)(C)CC(O)CC2(C)C)c1 (centres undefined) | 0 (inactive)
39 | S=c1[nH]nc(CSc2nc3ccccc3s2)n1C1CCCCC1 | 0 (inactive)
40 | c1cn(C23CC4CC(CC(C4)C2)C3)cn1 | -1 (active)
41 | Cc1ccc2cccc(S(=O)(=O)N3CCN(c4ccccc4F)CC3)c2n1 | -1 (active)
42 | O=C(NC(=S)N1CCN(c2c(Cl)cccc2[N+](=O)[O-])CC1)c1cccs1 | 1 (active)
43 | COc1cccc(NC(=O)NC2(C(F)(F)F)Oc3ccccc3O2)c1 | 0 (inactive)
44 | c1ccc2c(Nc3nnc(-c4ccncc4)s3)cccc2c1 | 0 (inactive)

Row | SMILES | manual score
45 | O=C(c1ccco1)N1CCN(c2ncnc3scc(-c4cccs4)c23)CC1 | -1 (active)
46 | Cc1ccc(NC(=S)NCc2ccccc2)cc1[N+](=O)[O-] | 1 (active)
47 | O=C(NNC(=O)c1sccc1-n1cccc1)c1ccc(Cl)cc1 | 1 (active)
48 | O=C1CC(C(F)(F)C(F)(F)C(F)(F)F)=Nc2ccccc2N1 | 0 (inactive)
49 | S=C(N/N=C/c1ccccc1)N1CCOCC1 | 0.5 (inactive)
50 | CCOC(=O)N1CCN(c2c(F)cc3[nH]c(=S)[nH]c3c2Br)CC1 | -1 (active)
51 | NC(=O)c1ccc(Cc2ncc(C(F)(F)F)cc2Cl)s1 | 0 (inactive)
52 | Cc1cc(C)cc(NC(=O)Cn2cc3c(n2)CCCCC3)c1 | 1 (active)
53 | CCOc1cc(-c2noc(-c3cccnc3)n2)ccc1OC | 0 (inactive)
54 | COc1ccc(CNCCC(c2ccc(F)cc2)c2ccc(OC)cc2)cc1 (centres undefined) | -1 (active)
55 | CCOC(=O)c1ccc(NC(=S)NC(=O)COc2ccccc2)cc1 | 0.5 (inactive)
56 | N#CCSc1nc2ccc(N3CCOCC3)cc2c(=O)n1CCc1ccccc1 | 0 (inactive)
57 | CS(=O)(=O)N(CC(=O)NCc1ccco1)c1ccc(Cl)c(C(F)(F)F)c1 | 0 (inactive)
58 | CC(C)NS(=O)(=O)c1ccc(OCC(=O)Nc2ccc3c(c2)OCO3)c(Cl)c1 | 0 (inactive)
59 | O=C(COC(=O)C1CC(=O)N(Cc2ccccc2)C1)Nc1ccc2c(c1)OCO2 (centres undefined) | 0 (inactive)
60 | Cc1ccc(OCCCC(=O)Nc2nccs2)cc1 | 0 (inactive)
61 | CCOC(=O)c1cnc(SCC(=O)Nc2nc(C)c(C)s2)nc1N | 0 (inactive)
62 | CCC(=O)c1ccc(N2CCN(C(=O)c3cc([N+](=O)[O-])ccc3N3CCN(C)CC3)CC2)c(F)c1 | 0 (inactive)
63 | CCn1c(NC(=S)Nc2ccccc2)nc2ccccc21 | 0 (inactive)
64 | CCCCn1c(-c2csc3c2CCCC3)n[nH]c1=S | -0.5 (inactive)
65 | COc1cc(NC(=O)CSCc2cnn(-c3ccccc3)c2-n2cccc2)cc(OC)c1 | 0 (inactive)
66 | CC1CCc2c(sc(NC(=O)C(=O)NCc3ccco3)c2C#N)C1 (centres undefined) | 0 (inactive)

Row | SMILES | manual score
67 | Cc1[nH]n2c(=O)cc(C(C)(C)C)nc2c1-c1ccccc1 | 1 (active)
68 | C=CCCCCCCCCc1nc(=S)[nH][nH]1 | 1 (active)
69 | CCN(CC)CCCNC(=O)c1cc(-c2ccc(Cl)c(Cl)c2)on1 | -1 (active)
70 | COc1ccc(CO/N=C/c2c(C)[nH]c(=O)[nH]c2=O)cc1 | 0 (inactive)
71 | COc1ccc(S(=O)(=O)N(CCc2ccccc2)CC(=O)O)cc1 | 0 (inactive)
72 | Cc1c(C2Nc3ccccc3NC3=C2C(=O)CC(C)(C)C3)cnn1C (centres undefined) | 0 (inactive)
73 | CN(C(=S)NC(=O)c1ccccc1Br)C1CCCCC1 | 1 (active)
74 | CCc1cccc(NC(=O)CCSCCC(=O)Nc2cccc(CC)c2)c1 | 0 (inactive)
75 | CCC(/C=N/NC(=O)C1COc2ccccc2O1)CC (centres undefined) | 1 (active)
76 | O=c1c2c3c(sc2nc2n1CCCCC2)CCCCC3 | 0 (inactive)
77 | O=C(Nc1cccc(-c2nnc(-c3ccccc3)o2)c1)C1CCCO1 (centres undefined) | 0 (inactive)
78 | CCSc1nc(-c2ccccc2)c(C#N)c(=O)[nH]1 | 0 (inactive)
79 | CC(C)(C)NC(=O)C(=O)NNC(=O)COc1ccc(Br)cc1 | 1 (active)
80 | COc1cc(C(=O)NC2CC3CCCC(C2)N3CC(=O)Nc2ccccc2)cc(OC)c1OC (centres undefined) | -1 (active)
81 | Cc1cc(C)c(NC(=O)/C(=C/c2ccco2)c2ccccc2)c(C)c1 | 0 (inactive)
82 | CCC(=O)N1c2ccc(C)cc2C2=NNC(=S)NC21O (centres undefined) | 0 (inactive)
83 | CCOC(=O)Cn1c(=O)oc2cc(S(=O)(=O)NCCCc3ccccc3)ccc21 | 0 (inactive)
84 | Cc1ccc(CSc2ncnc3c2cnn3-c2ccc(C)cc2)cc1 | 1 (active)
85 | COc1cccc(NC(=O)CSc2nnc(-c3ccoc3C)n2-c2ccccc2)c1 | -0.5 (inactive)
86 | Cc1noc(C)c1S(=O)(=O)N1CCC(Cc2ccccc2)CC1 | 0 (inactive)
87 | CC(C)Oc1ccccc1C1Nc2ccccc2C(=O)N1c1ccc2c(c1)OCCO2 (centres undefined) | 0 (inactive)
88 | CC(=O)Nc1cccc2c1C(=O)N(c1cccc(C)c1)C2=O | 0 (inactive)

Row | SMILES | manual score
89 | CCCN1C(=O)/C(=C/c2ccc(C)s2)NC1=S | 1 (active)
90 | O=C1Nc2cc(S(=O)(=O)N3CCCC3)ccc2N2CCCC12 (centres undefined) | 0 (inactive)
91 | CCc1ccccc1N(C)C(=O)CCc1nc(-c2ccc(C)cc2)no1 | -1 (active)
92 | S=C1NC(c2ccccc2)=NCN1c1ccc(Cl)cc1 | 0.5 (inactive)
93 | O=C(c1ccc2c(=O)n(C3CCCC3)c(=S)[nH]c2c1)N1CCc2ccccc21 | 0 (inactive)
94 | Cc1cc(C)c2[nH]c(=S)cc(C)c2c1 | 1 (active)
95 | CCOC(=O)C1CCCN(c2nc(C)nc3c2oc2ccccc23)C1 (centres undefined) | -1 (active)
96 | COC(=O)c1c(NC(=S)NC(=O)c2ccco2)sc2c1CCCC2 | 0 (inactive)
97 | COc1cc(-c2nnc(CSc3nc4ccccc4s3)o2)cc(OC)c1OC | -0.5 (inactive)
98 | O=C(N/N=C1\CCCc2ccccc21)c1ccc([N+](=O)[O-])cc1 | 0 (inactive)
99 | COc1ccc2nc(N3C(=O)/C(=C/c4ccccc4)NC3=S)sc2c1 | 1 (active)
100 | Cc1occc1C(=O)Nc1cccc(C(F)(F)F)c1 | 0 (inactive)
101 | O=C(NCCSCc1ccco1)Nc1cccc(Cl)c1 | 1 (active)
102 | O=C(Nc1nnc(SCc2ccc(F)cc2)s1)C1CC(=O)N(c2ccc3c(c2)OCCO3)C1 (centres undefined) | 0 (inactive)
103 | Cc1noc(C)c1CSc1nc2ccccc2c(=O)n1-c1ccc(F)cc1F | 0 (inactive)
104 | COCC(=O)/C=C1\Sc2ccccc2N1C | 0 (inactive)
105 | C/C(=N\NC(=S)NC(C)C)c1ccc(Cl)s1 | 1 (active)
106 | CC(C)c1ccc(-n2cccc2/C=C2/C(=N)N3C=CSC3=NC2=O)cc1 | 0 (inactive)
107 | COc1cc(C)ccc1OCCOc1cc(C)ccc1Cl | 0 (inactive)
108 | O=C(CSc1nnnn1-c1ccc(O)cc1)Nc1cccc(S(=O)(=O)N2CCCC2)c1 | -1 (active)
109 | COc1ccc(CC(=O)Nc2cc(=O)n(C)c(=O)n2C)cc1 | 0 (inactive)
